Source: PubChem BioAssay (NCATS)
Inconclusive results are not listed. The source made the active and inactive calls. Unless noted, the call rests on the fitted dose curve; in most records, active means well fitted curve in the direction sought with a large enough effect; inconclusive means small, poorly fitted or top-dose-only effect, or another doubt; inactive means no such curve, though single readings can be large; an effect the other way counts as inactive or inconclusive.

Columns and labels:
[1] = target: Lysosomal acid glucosylceramidase (Homo sapiens) (UniProt P04062); experiment: Glucocerebrosidase-p2 (AID 348; in the data active means potency below about 10 µM; further: potency means the concentration at half of the fitted maximal effect); settings: purified GBA, blue fluorogenic substrate, 40 min
In short: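 Compounds titrated from 0.6 nM upwards against 0.2 nM enzyme in pH 5.9 citric acid/KH2PO4, taurocholate, tween-20; blue fluorogenic substrate 80 uM, 40 min room temperature, stopped and read Ex 365/Em 440 for AC50.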

[2] = AP1 Signaling Pathway (AID 357; active means well fitted curve in either direction with a large enough effect, not every such curve was filed as active;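 further: ME-180 reporter cells stimulated with EGF at its EC50 level; on the % scale 0 is the no-effect control and ±100 the full control effect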); settings: ME-180 AP-1-bla reporter, EGF-induced, beta-lactamase ratio, 5 h; at 7.69 µM (top of the series) unless noted
In short: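 AP-1-bla ME-180 cells, Opti-MEM + 0.5% dialyzed FBS, plated overnight 37 °C. Cpd titration + EC50 EGF, 5 h 37 °C. CCF4 2.5 h RT; ex 405, em 460/530 ratio → %activity, AC50.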

[3] = target: Cytochrome P450 1A2 (Homo sapiens) (UniProt P05177); experiment: p450-cyp1a2 (AID 410; calls by dose curve; further: potency means the concentration at half of the fitted maximal effect); settings: recombinant CYP1A2, luciferin-ME demethylation, luminescence; series mostly up to 57 µM
In short: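 Inhibition was calculated relative to 57 uM furafylline (full inhibition). The reaction used human CYP1A2 at 20nM with Luciferin-ME at its Km, 100uM, driven by an NADPH-regenerating system for 60 min at room temperature.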

[4] = NFAT Signaling Pathway (AID 444; active means well fitted curve in either direction with a large enough effect, not every such curve was filed as active;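 further: carbachol stimulus at about its EC50 of 1 µM final; on the % scale 0 is the no-effect control and ±100 the full control effect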); settings: Jurkat NFAT-bla M1, carbachol, beta-lactamase ratio, 5 h; at 7.69 µM (top of the series) unless noted
In short: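 Jurkat cells with NFAT-driven β-lactamase reporter and co-expressed M1 receptor, stimulated with carbachol (final 1 uM, ~EC50), compound titration, 5 h at 37 °C. CCF4 loaded 1 h at RT; 460/530 nm ratio gave %activity and AC50.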

[5] = Stat Signaling Pathway (AID 446; active means well fitted curve in either direction with a large enough effect, not every such curve was filed as active;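 further: ME-180 cervical cancer cells given 40 pM IL-6 alongside compound; SIE-controlled beta-lactamase reporter measured as 460/530 nm FRET emission ratio; on the % scale 0 is the no-effect control and ±100 the full control effect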); settings: ME-180 SIE beta-lactamase reporter, IL-6 stimulated, 5 h; at 7.69 µM (top of the series) unless noted
In short: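 ME-180 cells carrying a SIE-driven beta-lactamase reporter are stimulated with 40 pM IL-6 for 5 h at 37C in the presence of compound. The 460/530 nm FRET substrate ratio is read after 2.5 h at RT. Data are normalised to 300 pM IL-6 and to 125 nM JAK inhibitor controls.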

[6] = target: Glucocorticoid receptor (Homo sapiens) (UniProt P04150); experiment: GR-GFP Redistribution (AID 450;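 active means compounds whose dose series gives a full or clear partial fitted curve of increased nuclear translocation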; further: potency means the concentration at half of the fitted maximal effect); settings: U2OS GR-GFP nuclear translocation, laser cytometry, 2 h
[7] = target: Glucocorticoid receptor (Homo sapiens) (UniProt P04150); experiment: GR-EFC Redistribution (AID 451; calls by dose curve; further: potency means the concentration at half of the fitted maximal effect); settings: CHO-K1 GR-EFC translocation, beta-gal luminescence, 2 h
In short: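 CHO-K1 cells expressing nuclear EA and GR-ED fragments of b-gal; compounds titrated up to 46 uM final, 2 h at 37 C. GR nuclear translocation read as complemented b-gal luminescence after 1 h RT detection.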

[8] = target: Mitogen-activated protein kinase 10 (Mus musculus) (UniProt Q61831); experiment: JNK3 AlphaScreen Assay (AID 530; active means well fitted curve in either direction with a large enough effect, not every such curve was filed as active;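 further: kinase came from lysate of stimulated human HepG2 cells; signal reports phosphorylation of biotinylated GST-cJun 1-79 at Ser73 with 10 µM ATP; on the % scale 0 is the no-effect control and ±100 the full control effect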); settings: JNK3 lysate, c-Jun phosphorylation; series mostly up to 57.1 µM
In short: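 qHTS format: compounds tested as titrations against IL-1beta/TNF-alpha-activated HepG2 lysate JNK3 with biotin-GST-cJun substrate and 10 uM ATP at room temperature. Loss of anti-phospho-cJun AlphaScreen signal indicates inhibition.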

[9] = target: 3',5'-cyclic-AMP phosphodiesterase 4B (Homo sapiens) (UniProt Q07343); experiment: qHTS Assay for Inhibitors of PDE-IV (AID 607; active means well fitted activation curve with a large enough effect in the main read-out, with a control signal flat, not every such curve was filed as active; further: % of control where 0% means no effect); settings: HEK293 ACTOne CNG channel cells, membrane potential fluorescence; series mostly up to 22.9 µM
In short: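 HEK293 ACTOne cells with CNG channel (1000/well), endogenous PDE4; membrane potential dye, compounds up to 22.9 uM final. Fluorescence Ex 535/Em 590; RO 20-1724 (100 uM final) as reference.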

[10] = target: Cytochrome P450 3A4 (Homo sapiens) (UniProt P08684); experiment: qHTS Assay for Activators of Cytochrome P450 3A4 (AID 885); settings: recombinant CYP3A4, Luciferin-PPXE luminescence, 60 min; series mostly up to 57.1 µM; further: nearly all actives have a fitted effect of over 65% in size
In short: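 Human CYP3A4 (20 nM) with Luciferin-PPXE at 25 uM (its KM) in 200 mM KPO4; 10 min compound preincubation, then NADPH regeneration and 60 min reaction at RT. Luciferin read by luminescence; normalized to 57 uM ketoconazole full inhibition.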

[11] = Confirmatory qHTS for small molecule stabilizers of the endoplasmic reticulum resident proteome: Secreted ER Calcium Modulated Protein (SERCaMP) assay (AID 1508628); settings: SERCaMP secreted luciferase ER calcium/proteostasis reporter; series mostly up to 76.3 µM; further: nearly all actives have a fitted effect of over 40% in size; further: potency means the concentration at half of the fitted maximal effect
In short: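 We seeded SH-SY5Y-GLuc-SERCaMP cells, added compounds (three concentrations in the primary run, eleven up to 76.6 uM in confirmation), incubated 16 h, depleted ER calcium with thapsigargin, and read luciferase 4 h later.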

[12] = Counterscreen qHTS for small molecule stabilizers of the endoplasmic reticulum resident proteome: GLuc-NoTag assay (AID 1508627); settings: Gaussia luciferase NoTag secretion counterscreen, luminescence, thapsigargin 100 nM for final 4 h; series mostly up to 76.4 µM;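 further: SH-SY5Y cells given compound then 100 nM thapsigargin to empty ER calcium; 0% = thapsigargin alone and -100% = DMSO vehicle control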
In short: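 SH-SY5Y cells stably expressing constitutively secreted GLuc without SERCaMP tag, exposed to compound for 19 hr, then to 100 nM thapsigargin for 4 hr at 37C. Medium luciferase was read by coelenterazine luminescence without lysis.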

[13] = Cell Viability qHTS for small molecule stabilizers of the endoplasmic reticulum resident proteome (AID 1508629); settings: cell viability counter-screen, 100 nM thapsigargin for final 4 h
[14] = qHTS Assay for Identification of Small Molecule Agonists for Hypoxia Response Element Signaling Pathway (AID 914; active means well fitted activation curve with a large enough effect in the signal ratio, with a control signal flat, not every such curve was filed as active; the % refers to the signal ratio; further: potency means the concentration at half of the fitted maximal effect); settings: ME-180 (cervical carcinoma) HRE-bla reporter, beta-lactamase ratio, CoCl2, 17 h; activation: stronger effect = higher value
In short: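 Read-out: CCF4 FRET ratio of 460nm to 530nm emission (excitation 405nm) after 2.5 hours at room temperature, taken from HRE-bla ME-180 cells that had been exposed to compound and EC50 CoCl2 for 17 hours.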

[15] = qHTS Assay for Lipid Storage Modulators (AID 1519; calls by dose curve); settings: Drosophila S3 cells, BODIPY lipid droplet/cell ratio, laser cytometry, cells loaded with oleic acid; for activity change, negative = inhibition: at 57.5 µM (top of the series)
In short: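 Cells seeded at 5,000 per well were treated with compounds over a concentration series and loaded with oleic acid (400 uM, as added). Lipid droplet fluorescence (488 nm excitation, 500-530 nm channel) was read by laser-scanning cytometry and normalized to 20 uM Triacsin C.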

[16] = target: Dual specificity protein kinase CLK4 (Homo sapiens) (UniProt Q9HAZ1); experiment: qHTS Assay for Inhibitors of CDC-like Kinase 4 (ADP-Glo Assay) (AID 1771); settings: recombinant CLK4, ADP-Glo luminescence; series mostly up to 80 µM; further: on the % scale 0 is the no-effect control and ±100 the full control effect; nearly all actives have a fitted effect of over 70% in size
In short: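 Kinase reaction: Clk4 at 25 nM, RS repeat peptide substrate at 100 uM, ATP at 1 uM, 1 hr, room temperature. Product ADP detected as luciferase signal via ADP-Glo.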

[17] = target: Dual specificity protein kinase CLK4 (Homo sapiens) (UniProt Q9HAZ1); experiment: qHTS Assay for Inhibitors of CDC-like Kinase 4 (ADP-FP Assay) (AID 1795); settings: Transcreener ADP fluorescence polarization; series mostly up to 50 µM;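 further: recombinant human CLK4 phosphorylating RS repeat peptide at 1 µM ATP; on the % scale 0 is the no-effect control and ±100 the full control effect; nearly all actives have a fitted effect of over 60% in size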
In short: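 Recombinant Clk4 (6.25 nM) phosphorylated 100 uM RS repeat peptide with 1 uM ATP in 25 mM Tris pH 7.5, 10 mM MgCl2, 0.5 mM EGTA, 2.5 mM DTT, 0.01% Triton X-100 for 1 h. ADP was detected by Transcreener ADP2 competitive fluorescence polarization after 30 min at room temperature.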

[18] = target: Ubiquitin carboxyl-terminal hydrolase 1 (Homo sapiens) (UniProt O94782); experiment: Inhibitors of USP1/UAF1: Pilot qHTS (AID 504865); settings: purified USP1/UAF1, Ub-rhodamine cleavage fluorescence; series mostly up to 54.9 µM;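 further: rhodamine fluorescence freed from ubiquitin-rhodamine substrate followed over time; top concentration of the series differs between compounds; on the % scale 0 is the no-effect control and ±100 the full control effect; nearly all actives have a fitted effect of over 35% in size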
In short: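 USP1/UAF1 complex at 1 nM preincubated 15 min at room temperature with compound, then Ub-Rho substrate added at 150 nM final. Fluorescence (480/540 nm) read kinetically in 50 mM HEPES pH 7.8, 0.5 mM EDTA, 1 mM TCEP, 0.1 mg/ml BSA, 0.01% Tween-20.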

[19] = target: Cytochrome P450 2C9 (Homo sapiens) (UniProt P11712); experiment: qHTS Assay for Inhibitors and Substrates of Cytochrome P450 2C9 (AID 883); settings: recombinant CYP2C9, luciferin-H luminescence, 60 min; series mostly up to 57.1 µM; further: potency means the concentration at half of the fitted maximal effect; nearly all actives have a fitted effect of over 60% in size
In short: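 Signal: luciferase luminescence reporting luciferin produced by CYP2C9. Conditions: 10nM enzyme, Luciferin-H 100uM at KM, 25mM KPO4, 37C, 60 min NADPH-driven reaction. Reference: 57uM sulphaphenazole as 100% inhibition.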

[20] = target: Cytochrome P450 2C19 (Homo sapiens) (UniProt P33261); experiment: qHTS Assay for Inhibitors and Substrates of Cytochrome P450 2C19 (AID 899); settings: recombinant CYP2C19, luciferin-H EGE luminescence; series mostly up to 57.1 µM; further: on the % scale 0 is the no-effect control and ±100 the full control effect; nearly all actives have a fitted effect of over 60% in size
In short: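 Signal comes from luciferase acting on luciferin released by CYP2C19-mediated hydroxylation of Luciferin-H EGE, 10uM (KM). Assay mix: 5nM enzyme, 50mM KPO4; 60 min at 37C with NADPH regeneration. Data normalized against 57uM ketoconazole.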

[21] = target: Dual specificity protein kinase CLK4 (Homo sapiens) (UniProt Q9HAZ1); experiment: qHTS Assay for Inhibitors of CDC-like Kinase 4 (Kinase-Glo Assay) (AID 1770); settings: recombinant Clk4, Kinase-Glo ATP depletion luminescence; series mostly up to 66.7 µM; further: on the % scale 0 is the no-effect control and ±100 the full control effect; nearly all actives have a fitted effect of over 65% in size
In short: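 25 nM Clk4 with 100 uM RS repeat peptide and 1 uM ATP (final) in Tris pH7.5, 10 mM MgCl2, 4.5 h at room temperature. Remaining ATP measured by Kinase-Glo luciferase luminescence.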

[22] = measured here: cell count channel max response
[23] = measured here: lipid channel max response

Sequence of Cytochrome P450 3A4 (Homo sapiens) (P08684 whole entry, looked up): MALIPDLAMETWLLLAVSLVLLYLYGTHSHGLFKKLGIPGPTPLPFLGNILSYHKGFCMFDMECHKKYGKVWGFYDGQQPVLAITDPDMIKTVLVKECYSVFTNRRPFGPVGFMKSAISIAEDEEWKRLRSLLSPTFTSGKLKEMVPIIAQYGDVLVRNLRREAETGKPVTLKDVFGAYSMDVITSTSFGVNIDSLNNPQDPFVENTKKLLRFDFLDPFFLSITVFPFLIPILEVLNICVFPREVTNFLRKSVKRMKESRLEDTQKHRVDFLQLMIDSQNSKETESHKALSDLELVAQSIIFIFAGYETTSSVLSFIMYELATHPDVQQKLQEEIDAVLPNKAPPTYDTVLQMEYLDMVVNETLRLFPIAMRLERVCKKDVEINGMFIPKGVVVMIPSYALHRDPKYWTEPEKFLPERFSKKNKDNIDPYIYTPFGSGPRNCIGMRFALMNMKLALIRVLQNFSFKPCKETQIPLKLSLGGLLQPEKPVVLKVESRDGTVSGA
Sequence of Glucocorticoid receptor (Homo sapiens) (P04150 whole entry, looked up, the tested form may be a part): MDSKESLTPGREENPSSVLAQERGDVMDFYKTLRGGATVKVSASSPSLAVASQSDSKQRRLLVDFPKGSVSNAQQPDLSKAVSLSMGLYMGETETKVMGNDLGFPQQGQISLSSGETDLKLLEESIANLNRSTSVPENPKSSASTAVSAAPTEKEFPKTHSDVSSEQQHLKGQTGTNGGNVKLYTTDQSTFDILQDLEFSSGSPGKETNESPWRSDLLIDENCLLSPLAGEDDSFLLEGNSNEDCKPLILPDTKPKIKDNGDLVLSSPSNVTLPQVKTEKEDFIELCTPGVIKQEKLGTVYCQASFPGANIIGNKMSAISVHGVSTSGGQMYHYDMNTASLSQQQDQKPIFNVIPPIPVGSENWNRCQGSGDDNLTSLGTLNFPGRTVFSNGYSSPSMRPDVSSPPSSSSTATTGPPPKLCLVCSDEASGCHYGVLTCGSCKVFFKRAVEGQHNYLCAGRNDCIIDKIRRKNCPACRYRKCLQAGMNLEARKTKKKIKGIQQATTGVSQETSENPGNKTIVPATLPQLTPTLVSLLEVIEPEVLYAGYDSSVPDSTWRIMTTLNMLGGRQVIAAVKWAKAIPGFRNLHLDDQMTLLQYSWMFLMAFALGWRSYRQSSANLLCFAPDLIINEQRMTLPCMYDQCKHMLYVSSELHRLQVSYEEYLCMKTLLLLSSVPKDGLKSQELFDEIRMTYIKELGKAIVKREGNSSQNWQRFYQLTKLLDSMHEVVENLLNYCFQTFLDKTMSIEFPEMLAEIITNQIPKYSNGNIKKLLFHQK
Sequence of Dual specificity protein kinase CLK4 (Homo sapiens) (Q9HAZ1 whole entry, looked up): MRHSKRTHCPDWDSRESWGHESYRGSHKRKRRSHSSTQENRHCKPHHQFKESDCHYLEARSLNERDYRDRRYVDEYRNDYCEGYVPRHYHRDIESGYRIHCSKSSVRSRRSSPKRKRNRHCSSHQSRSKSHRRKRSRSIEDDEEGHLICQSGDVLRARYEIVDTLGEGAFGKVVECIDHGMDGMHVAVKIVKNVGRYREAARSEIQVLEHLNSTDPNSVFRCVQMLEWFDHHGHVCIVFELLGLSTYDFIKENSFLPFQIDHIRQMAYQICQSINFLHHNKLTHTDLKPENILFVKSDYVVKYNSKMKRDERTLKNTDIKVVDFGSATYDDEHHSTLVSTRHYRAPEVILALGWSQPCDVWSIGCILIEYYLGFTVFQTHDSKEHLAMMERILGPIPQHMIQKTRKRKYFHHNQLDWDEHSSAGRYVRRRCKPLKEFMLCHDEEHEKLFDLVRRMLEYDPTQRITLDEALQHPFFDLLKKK
Sequence of Cytochrome P450 1A2 (Homo sapiens) (P05177 whole entry, looked up): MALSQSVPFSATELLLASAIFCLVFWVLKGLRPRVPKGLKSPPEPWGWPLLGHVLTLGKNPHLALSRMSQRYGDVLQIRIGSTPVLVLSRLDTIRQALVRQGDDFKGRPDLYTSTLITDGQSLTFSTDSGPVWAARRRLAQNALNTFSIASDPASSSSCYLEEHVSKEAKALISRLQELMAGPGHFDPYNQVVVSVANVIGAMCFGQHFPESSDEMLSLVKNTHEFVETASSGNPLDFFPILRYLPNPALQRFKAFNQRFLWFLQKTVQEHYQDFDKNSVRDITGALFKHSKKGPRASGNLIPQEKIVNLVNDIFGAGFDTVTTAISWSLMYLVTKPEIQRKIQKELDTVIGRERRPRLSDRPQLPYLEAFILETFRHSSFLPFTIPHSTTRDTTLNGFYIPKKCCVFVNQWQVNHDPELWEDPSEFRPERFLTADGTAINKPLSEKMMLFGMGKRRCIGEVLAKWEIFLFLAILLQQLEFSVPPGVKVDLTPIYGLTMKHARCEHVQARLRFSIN
Sequence of Lysosomal acid glucosylceramidase (Homo sapiens) (P04062 whole entry, looked up): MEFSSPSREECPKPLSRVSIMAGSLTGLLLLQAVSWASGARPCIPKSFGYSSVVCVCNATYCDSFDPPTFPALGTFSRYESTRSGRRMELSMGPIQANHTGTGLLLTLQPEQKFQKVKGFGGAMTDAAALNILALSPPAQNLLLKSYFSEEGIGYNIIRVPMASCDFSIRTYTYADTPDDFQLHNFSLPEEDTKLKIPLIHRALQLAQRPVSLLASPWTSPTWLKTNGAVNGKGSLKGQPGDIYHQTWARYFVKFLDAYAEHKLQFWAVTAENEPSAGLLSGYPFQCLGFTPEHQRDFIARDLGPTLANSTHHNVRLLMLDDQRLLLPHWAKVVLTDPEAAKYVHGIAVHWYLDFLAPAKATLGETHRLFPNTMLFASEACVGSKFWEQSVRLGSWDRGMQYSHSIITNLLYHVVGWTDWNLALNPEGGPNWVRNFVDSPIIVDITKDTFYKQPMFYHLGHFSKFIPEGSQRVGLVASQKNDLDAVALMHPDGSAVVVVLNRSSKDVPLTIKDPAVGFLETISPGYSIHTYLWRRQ
Sequence of 3',5'-cyclic-AMP phosphodiesterase 4B (Homo sapiens) (Q07343 whole entry, looked up): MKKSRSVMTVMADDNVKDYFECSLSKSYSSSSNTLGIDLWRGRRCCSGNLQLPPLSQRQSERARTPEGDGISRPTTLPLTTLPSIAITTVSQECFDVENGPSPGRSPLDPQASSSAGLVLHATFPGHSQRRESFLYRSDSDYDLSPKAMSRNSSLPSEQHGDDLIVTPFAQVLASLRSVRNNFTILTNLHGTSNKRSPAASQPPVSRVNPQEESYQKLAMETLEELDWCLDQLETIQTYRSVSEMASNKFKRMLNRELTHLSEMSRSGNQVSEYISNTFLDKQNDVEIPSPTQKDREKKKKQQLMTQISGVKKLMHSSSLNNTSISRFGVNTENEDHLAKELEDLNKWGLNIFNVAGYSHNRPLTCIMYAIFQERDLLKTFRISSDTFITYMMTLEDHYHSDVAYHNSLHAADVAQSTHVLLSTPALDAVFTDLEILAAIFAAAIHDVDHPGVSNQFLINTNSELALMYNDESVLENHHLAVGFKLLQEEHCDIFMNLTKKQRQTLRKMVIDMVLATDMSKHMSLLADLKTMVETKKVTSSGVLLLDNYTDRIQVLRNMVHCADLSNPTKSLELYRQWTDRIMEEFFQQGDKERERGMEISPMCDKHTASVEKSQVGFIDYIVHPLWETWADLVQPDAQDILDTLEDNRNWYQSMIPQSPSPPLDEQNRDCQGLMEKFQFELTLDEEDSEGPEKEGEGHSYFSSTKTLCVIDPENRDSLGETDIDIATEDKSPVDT
Sequence of Ubiquitin carboxyl-terminal hydrolase 1 (Homo sapiens) (O94782 whole entry, looked up): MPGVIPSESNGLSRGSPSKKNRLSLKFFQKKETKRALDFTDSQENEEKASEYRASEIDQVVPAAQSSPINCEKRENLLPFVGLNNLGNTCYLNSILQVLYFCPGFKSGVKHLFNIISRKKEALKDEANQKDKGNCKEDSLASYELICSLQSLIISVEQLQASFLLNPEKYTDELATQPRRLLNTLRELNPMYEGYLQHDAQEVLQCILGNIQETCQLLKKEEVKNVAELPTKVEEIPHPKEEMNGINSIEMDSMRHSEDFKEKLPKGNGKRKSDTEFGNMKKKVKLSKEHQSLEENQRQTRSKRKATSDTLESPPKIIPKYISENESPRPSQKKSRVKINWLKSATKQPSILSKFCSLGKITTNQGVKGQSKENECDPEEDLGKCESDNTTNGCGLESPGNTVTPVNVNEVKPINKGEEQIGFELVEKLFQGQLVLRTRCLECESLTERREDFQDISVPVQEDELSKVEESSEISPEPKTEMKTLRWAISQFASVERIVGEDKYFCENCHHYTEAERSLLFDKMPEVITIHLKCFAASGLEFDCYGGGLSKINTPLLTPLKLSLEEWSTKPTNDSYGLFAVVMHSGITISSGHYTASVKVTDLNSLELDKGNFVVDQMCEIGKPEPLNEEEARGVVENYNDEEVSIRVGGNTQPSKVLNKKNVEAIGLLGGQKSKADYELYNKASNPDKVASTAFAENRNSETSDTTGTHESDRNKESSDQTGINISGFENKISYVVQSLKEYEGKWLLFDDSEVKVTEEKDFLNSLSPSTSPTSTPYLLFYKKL
Sequence of Cytochrome P450 2C19 (Homo sapiens) (P33261 whole entry, looked up): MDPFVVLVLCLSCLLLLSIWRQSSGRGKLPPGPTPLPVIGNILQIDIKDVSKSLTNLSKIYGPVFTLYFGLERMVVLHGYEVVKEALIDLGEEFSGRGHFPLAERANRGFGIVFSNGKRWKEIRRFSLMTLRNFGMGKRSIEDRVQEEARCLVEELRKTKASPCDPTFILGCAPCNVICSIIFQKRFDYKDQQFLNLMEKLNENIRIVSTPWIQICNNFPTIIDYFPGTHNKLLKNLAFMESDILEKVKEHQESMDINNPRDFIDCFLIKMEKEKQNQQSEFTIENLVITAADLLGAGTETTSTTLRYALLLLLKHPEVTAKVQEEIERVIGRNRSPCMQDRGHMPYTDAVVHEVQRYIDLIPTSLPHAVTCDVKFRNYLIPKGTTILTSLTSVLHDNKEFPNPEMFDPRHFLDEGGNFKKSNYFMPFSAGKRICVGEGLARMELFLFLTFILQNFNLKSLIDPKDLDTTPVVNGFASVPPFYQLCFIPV

N#CCCn1c(=O)c(-c2cc(F)cc(F)c2)nc2cnc(OCc3ccccc3)nc21
inactive: Potency [1] > 11.4 µM | activity change, negative = inhibition [2] -10.3% | activity change, negative = inhibition [4] -0.0706% | activity, negative = inhibition [5] 3.6% | Potency [6] > 9.22 µM | Potency [7] > 46 µM | outcome [8] | Potency [9] | Potency [10]
active: Potency [3] 6.31 µM | Potency [11] 44.7 µM

COc1ccc(-n2c(=O)cnc3cnc(N4CCNCC4)nc32)cc1
active: Potency [3] 12.6 µM
inactive: Potency [1] > 11.4 µM | activity change, negative = inhibition [2] -7.32% | activity change, negative = inhibition [4] 0.78% | activity, negative = inhibition [5] -6.65% | Potency [6] > 9.22 µM | Potency [7] > 46 µM | outcome [8] | Potency [9] | Potency [12] | max response [13] 4.18%

COc1cccc(Cn2c(=O)c(-c3ccccc3)nc3cnc(N4CCNCC4)nc32)c1
active: Potency [3] 3.16 µM | Potency [14] 3.16 µM
8.56%: max response [15, 22]
inactive: Potency [6] > 9.22 µM | Potency [7] > 46 µM | Potency [9] | Potency [10] | activity change, negative = inhibition [15] 4.45% | Potency [16] | Potency [17] | Potency [18] | Potency [12]
11.2%: max response [15, 23]

O=c1c(CCc2ccccc2)nc2cnc(N3CCNCC3)nc2n1CCc1ccccc1
-3.07%: max response [15, 23]
-7.41%: max response [15, 22]
inactive: activity change, negative = inhibition [2] 9.43% | activity change, negative = inhibition [4] 27.2% | activity, negative = inhibition [5] 16.4% | Potency [6] > 9.22 µM | outcome [8] | activity change, negative = inhibition [15] 2.33% | Potency [11] | max response [13] -5.58%

COc1ccc(-c2nc3cnc(N4CCNCC4)nc3n(CCc3ccccc3)c2=O)cc1
-12.2%: max response [15, 23]
inactive: Potency [1] > 11.4 µM | Potency [6] > 9.22 µM | Potency [7] > 46 µM | Potency [9] | Potency [10] | activity change, negative = inhibition [15] -10.5% | Potency [11]
active: activity change, negative = inhibition [2] 111% [activator] | Potency [3] 15.8 µM | Potency [19] 3.98 µM
-3.35%: max response [15, 22]

FC(F)(F)c1ccccc1-c1nc(NC2CCNCC2)c2ccccc2n1
17.3%: max response [15, 23]
inactive: Potency [1] > 11.4 µM | activity change, negative = inhibition [2] 9.18% | activity change, negative = inhibition [4] 7.17% | activity, negative = inhibition [5] 1.97% | Potency [6] > 46 µM | Potency [7] > 46 µM | outcome [8] | Potency [9] | Potency [20] | activity change, negative = inhibition [15] 1.75% | Potency [21] | Potency [16] | Potency [17] | Potency [18] | Potency [12]
19.6%: max response [15, 22]
